GLP-1R inv ag = acts as inverse agonist at human GLP-1 receptor; P43220; HEK293 GLP-1R CRE-luciferase, luminescence, 24 h; GLP-1R form is constitutively active; Potency, µM (titrated, usually from 38.3 µM), for the others: top-dose activity change, negative = inhibition, usual class: inhibitors; hit rate 1.6% among 410,000; AID 624417; further: potency means the concentration at half of the fitted maximal effect; on the % scale 0 is the no-effect control and ±100 the full control effect; nearly all actives have a fitted effect of over 55% in size
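HEK293 cells stably co-expressing a cAMP-responsive luciferase reporter and constitutively active GLP-1R were seeded, incubated 12 h, then exposed to compounds for 24 h at 37 C. Luminescence was read 12 min after detection reagent; inverse agonists lower signal.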
TRHR PAM = allosteric enhancers of human TRH receptor. TRHR cells, fluo-8 calcium fluorescence, EC20 TRH enhancement. hit rate 0.66% among 360,000. enhancement, % at 2 µM. P34981; in the data active means enhancement above about 30%; further: 0% is about no effect
Target sequence (P34981 whole entry, looked up): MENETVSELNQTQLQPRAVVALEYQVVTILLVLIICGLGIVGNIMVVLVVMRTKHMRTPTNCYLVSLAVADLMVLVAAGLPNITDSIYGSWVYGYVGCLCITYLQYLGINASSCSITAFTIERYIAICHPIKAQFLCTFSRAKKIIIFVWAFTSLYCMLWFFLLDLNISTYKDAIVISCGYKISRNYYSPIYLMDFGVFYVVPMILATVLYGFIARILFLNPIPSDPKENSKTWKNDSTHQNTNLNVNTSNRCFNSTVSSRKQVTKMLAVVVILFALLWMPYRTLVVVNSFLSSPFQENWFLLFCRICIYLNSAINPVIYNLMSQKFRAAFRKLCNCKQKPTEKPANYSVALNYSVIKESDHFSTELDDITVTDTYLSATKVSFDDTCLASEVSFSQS
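Enhancer read-out: after compound pinning and an initial kinetic agonist-mode read, an EC20 of TRH (10 nM final) was injected and fluo-8 calcium signal (Ex 480/Em 530) followed at 1 s/cycle for 100 cycles in TRHR-expressing cells.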
GLP1R cytotox = cytotoxic in the GLP-1 receptor inverse agonist counter-screen; Potency, µM (doses to about 38.3 µM), inactives show at the highest dose activity change, negative = inhibition, most hits filed as inhibitors; AID 624418; HEK293 cAMP-luciferase reporter cells, luminescence, 24 h; hit rate 0.13% among 410,000;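 further: loss of luciferase light is scored as toxicity; potency means the concentration at half of the fitted maximal effect; on the % scale 0 is the no-effect control and ±100 the full control effect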
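Seeding density was 200 cells/uL; after overnight-length (12 h) culture, 23 nL compounds went on for 24 h at 37 °C. Readout used a luciferase detection reagent, luminescence taken after 12 min at room temperature.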
GLP1R ag = agonists of human GLP-1 receptor. P43220. hit rate 0.007% among 380,000. HEK293 GLP-1R CRE-luciferase, luminescence, 4-6 h; cells express a hypersensitive GLP-1R form. Potency, µM (series often up to 45.6 µM), for inactives: at the highest dose activation, hits mostly activators; further: potency means the concentration at half of the fitted maximal effect; % of control where 0% means no effect
PTHR1 ag = agonists of human PTHR1 parathyroid hormone receptor | Potency, µM (titrated, usually from 115 µM), inactives show at the highest dose activation, most hits filed as activators | hit rate 0.075% among 410,000 | HEK293 GP2 PTHR1 cells, GloSensor cAMP luminescence, 1 h | Q03431; further: potency means the concentration at half of the fitted maximal effect; nearly all actives have a fitted effect of over 55% in size
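HEK-293-derived GP2 cells expressing PTHR1 and a GloSensor cAMP reporter, 3,000/well, plated overnight, given luciferin plus IBMX (each 0.5 mM as added) for 1 h at 37 °C, then compound for 1 h at 37 °C. Luminescence was read after 15 min at room temperature.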
TRHR agonist = agonists of human TRH receptor | hit rate 0.18% among 360,000 | P34981 | activation, % at 2 µM | TRHR cells, calcium flux fluo-8, FDSS agonist mode | AID 493084; in the data active means activation above about 30%; further: 0% is about no effect
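Agonist-mode FDSS calcium read (Ex 480/Em 530, 1 s cycles) in 1536-well TRHR cells with fluo-8 dye, after 10-cycle baseline and 23 nL compound addition; TRH at EC20 (10 nM final) added afterwards for the enhancer phase.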
Numbers without * were called inactive; i = inactive; ? = inconclusive; / = not tested or not shown; [ ] = remark or other dose. Shown are actives, neighbours in structure and some others; about 2.4% of the full set was active somewhere. Unless noted, the call rests on the fitted dose curve; in most records, active means well fitted curve in the direction sought with a large enough effect; inconclusive means small, poorly fitted or top-dose-only effect, or another doubt; inactive means no such curve, though single readings can be large; an effect the other way counts as inactive or inconclusive.

SMILES | GLP-1R inv ag | TRHR PAM | GLP1R cytotox | GLP1R ag | PTHR1 ag | TRHR agonist
C=CCC[C@H](Cc1ccc(F)cc1)C(=O)OC[C@@H](Cc1c[nH]c2ccccc12)NC(=O)[C@H](CC=C)CC(=O)N(CCO)Cc1ccccc1 | 2.8µM* | / | ? | -5% | -6% | /
O=[N+]([O-])c1cc(-c2nc(-c3ccccc3)no2)ccc1NCC1CCCO1 (configuration not stated) | 17% | -1 | -2% | / | i | 1
Cc1ccccc1NCC(=O)N/N=C/c1c[nH]c2ccccc12 | ? | -2 | -19% | 2% | i | 0
O=C(Nc1cccc(C(F)(F)F)c1)c1cccnc1NCCc1ccccc1 | 3.5µM* | 7 | ? | -2% | -18% | 2
COCCCNC(=S)N/N=C/c1cccc(OC)c1O | 1.1µM* | 2 | ? | 9% | -18% | 7
Cc1ccc(S(=O)(=O)N2CCCC(C(=O)NCCc3ccccc3)C2)cc1 (configuration not stated) | -28% | 8 | 3% | 11% | -24% | -1
CCN1C(=NCc2ccc(OC)cc2)N[C@@H](c2ccccc2)[C@H](C(=O)OC)[C@H]1C | -11% | 31* | 14% | -17% | -12% | 0
Cc1cc(C(=O)NCCN2CCN(c3cccc(Cl)c3)CC2)n(-c2ccccc2)n1 | 6.3µM* | 11 | -25% | -5% | -16% | 0
COc1ccc2[nH]c(C(=O)N3CCNCC3)cc2c1OC | 12% | 5 | -5% | 14% | i | 0
O=C(Nc1ccccn1)c1cc2ccccc2o1 | 0% | 2 | -1% | -3% | -20%[57.5 µM] | 0
COc1ccccc1Cc1c(C2CCCCC2)nc2ccc(Cl)cn12 | 3.5µM* | / | ? | -3% | -11% | /
COc1ccc(CCNC(=O)c2ccc3c(c2)N(Cc2cc(C)ccc2C)C(=O)c2ccccc2S3=O)cc1OC (configuration not stated) | 0% | 31* | 1% | 1% | -16% | 0
CCOc1ccc(OCC(O)CN2CCc3ccccc3C2)cc1 (configuration not stated) | ? | -2 | 4% | -8% | i | 0
Cc1ccccc1N1C(=O)C(Cc2ccc(F)cc2)S/C1=C(\C#N)C(N)=O (configuration not stated) | -17% | -1 | 3% | 7% | -14% | 0
CS(=O)(=O)c1ccc(Cl)c(NC(=O)COC(=O)CNC(=O)c2ccccc2)c1 | 6%[7.66 µM] | -5 | 9%[7.66 µM] | 3% | -20% | 0
Cc1ccc(C)c(N2CCN(C(=O)CCn3c(=S)[nH]c4cc5c(cc4c3=O)OCO5)CC2)c1 | -4% | 17 | 5% | -2% | -29% | 0
CCOc1ccc(CCNC(=O)C2CCN(C(=O)N3CC(CC)Oc4ccccc43)CC2)cc1 (configuration not stated) | 9% | 8 | 26% | / | 0% | 0
CCCCCOC(=O)CC(C(=O)OCCCCC)N1CCCCC1 (configuration not stated) | 13µM* | 0 | 12% | 10% | i | -1
COC(=O)c1[nH]c2ccccc2c1NC(=O)CN1CCN(c2cccc(OC)c2)C(C)C1 (configuration not stated) | 10µM* | 1 | -18% | 7% | i | 0
CCOc1ccc(S(=O)(=O)N2CCCC2)cc1 | 8% | -1 | 4% | 7% | i | 0
O=C(COc1ncnc2ccccc12)Nc1ccc(Cl)c(S(=O)(=O)N2CCOCC2)c1 | 109% | -2 | -5% | 16% | -7% | -1
COc1ccc(S(=O)(=O)N=Nc2c(O)[nH]c3ccccc23)cc1 | 0% | 1 | 16% | -4% | -15% | 0
O=C(N/N=C/c1cccc(Oc2ccccc2)c1)c1cccc(Br)c1 | 8.9µM* | 5 | -35% | -5% | -23%[57.5 µM] | 2
COc1ccc(/C=C2\SC(=S)N(CCCC(=O)N3CCCCC3CCO)C2=O)cc1 (configuration not stated) | 10µM* | -4 | ? | 6% | i | -1
COc1ccc(OCC(=O)Nc2ccc(N3CCOCC3)c(Cl)c2)cc1 | -24% | 0 | -16% | 0% | -9%[57.5 µM] | 0
SMILES | GLP-1R inv ag | TRHR PAM | GLP1R cytotox | GLP1R ag | PTHR1 ag | TRHR agonist
O=C(CN1C(=O)C2(SCC(=O)N2c2cccc(F)c2)c2ccccc21)NCc1ccccc1Cl (configuration not stated) | 8.9µM* | 10 | -15% | -1% | -26% | 1
CN(CCc1nc2ccc(Cl)cc2[nH]1)Cc1nc(CC2CC2)no1 | ? | 35* | 7% | 8% | -8% | -3
CCOc1ccc(C(C)=O)cc1COC(=O)CNC(=O)C12CC3CC(CC(C3)C1)C2 | 3.5µM* | / | -5% | 20% | -21% | /
C=CCOc1cccc(C2C(C(=O)c3ccco3)=C(O)C(=O)N2CCN2CCOCC2)c1 (configuration not stated) | 10% | 3 | -12% | -7% | i | 0
CCCCNC(=O)CC1N=C2c3ccccc3N=C(SCC(=O)Nc3ccccc3C)N2C1=O (configuration not stated) | 3% | -7 | -23% | -5% | i | 0
O=C1/C(=C\c2ccc(O)cc2)SC(=S)N1Cc1ccccc1 | 11µM* | 3 | 7% | -2% | -18% | 8
C/C(=C\C(=O)c1ccc(Br)cc1)NCc1ccc(C)cc1 | ? | 40* | 5% | 0% | -28% | 0
COc1ccc(-c2ccnc3nc(N4CCOCC4)nn23)cc1 | 22% | 11 | 11% | -2% | ? | -1
CCN(CC)CCNC(=O)c1ccc(NC(=O)c2ccc(Cl)c(S(=O)(=O)N3CCCCCC3)c2)cc1 | 4µM* | -4 | ? | ? | -7% | 1
COc1ccc(-c2cc(C)no2)cc1S(=O)(=O)NCCCN(C)Cc1ccccc1 | ? | 1 | -14% | 5% | -10% | 0
C[C@H](CO)N1C[C@H](C)[C@@H](CN(C)C(=O)Nc2ccc(C(F)(F)F)cc2)Oc2c(NC(=O)Nc3ccc(C(F)(F)F)cc3)cccc2C1=O | 11µM* | / | ? | -11% | -20% | /
CC1CCN(c2ncnc3ccccc23)CC1 | 10% | -1 | -3% | -3% | -34% | 2
Cc1cc(NC(=O)CCCSc2nc(-c3ccco3)cc(C(F)(F)F)n2)n(-c2ccccc2)n1 | 8.9µM* | 2 | -18% | 2% | -18%[57.5 µM] | -1
Cc1ccc(-n2cc(-c3ccccc3)c3c(N4CCOCC4)ncnc32)cc1 | 3.5µM* | -1 | -17% | 7% | -11% | 1
N=NC(=O)c1ccccc1Nc1c(O)[nH]c2ccccc12 | -28% | / | ? | -23% | -36% | /
COc1cc(C2NC(=O)NC(c3ccccc3)=C2C(C)=O)cc(Cl)c1OCC(=O)O (configuration not stated) | 15%[7.66 µM] | 33* | -1%[7.66 µM] | 0% | -24% | 0

High-throughput results (PubChem)
